Reference: PubChem BioAssay AID2384 (Southern Research Specialized Biocontainment Screening …, 2010)
Hit rate of the full screen: of about 2,300 compounds, about 1,100 (48%) were called active. No rule for the calls is given here. The set was probably picked from earlier hits. The list shows a part of the results. Potency and affinity values are given separately.

Assay: inhibitors in S. typhi counter-screen strain, dose response, counter-screen for PhoP regulon inhibitor project, fluorescence, 4 h (AID 2384)
Conditions: S. typhi GFP reporter counter-screen; series mostly up to 150 µM; inhibition: at the top concentration

| SMILES | inhibition |
| --- | --- |
| CCC(C)n1c(SCC(=O)NCc2ccco2)nnc1-c1cccc(S(=O)(=O)N2CCOCC2)c1 (stereo not drawn) | 3.8% (inactive) |
| COc1cc(C)c(Cl)cc1S(=O)(=O)n1cnc(C)c1 | 13.2% (inactive) |
| CC1CC(C)CN(C(=O)c2ccc(NC(=O)c3ccc(=O)[nH]c3)cc2)C1 (stereo not drawn) | 20% (inactive) |
| COc1cccc(NC(=O)N2CCCC(C(=O)Nc3ccccc3OC)C2)c1 (stereo not drawn) | -26.5% (inactive) |
| COc1ccccc1NC(=O)CSC1CC(=O)N(c2ccc3c(c2)OCO3)C1=O (stereo not drawn) | 23.1% (inactive) |
| CN(C)/C=N/c1ncc(C(=O)c2ccc(Cl)cc2)s1 | -34.4% (inactive) |
| CCN(CC)CCCCCCCCOC(=O)c1cc(OC)c(OC)c(OC)c1 | -0.35% (inactive) |
| CSc1ccc(NC(=O)C(C)N2CCN(C)CC2)cc1 (stereo not drawn) | 16.4% (inactive) |
| CCn1cc(C(=O)NCCc2ccccc2)c(=O)c2cc(F)c(N3CCN(C)CC3)cc21 | 5.9% (inactive) |
| O=C(CCc1nc2ccccc2s1)NC1CCOC1=O (stereo not drawn) | 1.3% (inactive) |
| CCOc1ccc2nc(NC(=O)C3=NNC(=O)CC3)sc2c1 | 4.7% (inactive) |
| CCCCn1cnc2cc(NCc3cccc(OC)c3O)ccc21 | 18.8% (inactive) |
| CCOc1ccccc1NC(=O)NS(=O)(=O)c1ccc(C)cc1 | -13% (inactive) |
| CC(=O)Nc1ccc(S(=O)(=O)Nc2nc3ccccc3nc2Nc2cccc(S(N)(=O)=O)c2)cc1 | -9.28% (inactive) |
| Cc1ccc(S(=O)(=O)NC(C)(C)CSc2nnc(N)s2)cc1 | -24.4% (inactive) |
| Cc1cccc(NCN2C(=O)c3ccccc3C2=O)c1 | 6.6% (inactive) |
| Cc1cc(C)c(S(=O)(=O)Nc2cccnc2)c(C)c1 | -3.5% (inactive) |
| Cc1ccc(C)c(SCC(=O)Nc2ccc(S(=O)(=O)Nc3ncccn3)cc2)c1 | -5.02% (inactive) |
| COc1ccc(C(=O)NNS(=O)(=O)c2ccccc2)cc1OC | 2.97% (inactive) |
| COC(=O)NNS(=O)(=O)c1ccc(C)cc1 | 37.3% (inactive) |
| O=C(COC(=O)CNC(=O)c1ccccc1)Nc1ccc(F)c([N+](=O)[O-])c1 | -8.3% (inactive) |
| CCOc1ccc(C2CC(=O)NC(SCC(=O)OC)=C2C#N)cc1 (stereo not drawn) | -12.6% (inactive) |
| COc1cc(S(=O)(=O)N2CCN(C(=O)c3ccco3)CC2)c(OC)cc1C | 7.78% (inactive) |
| COc1ccc(-n2nnc3c(SCC(=O)N4CCCc5ccccc54)ncnc32)cc1 | -11.9% (inactive) |
| Cc1c(C(=O)N2CCN(Cc3ccccc3)CC2)sc2ncnc(N3CCOCC3)c12 | -6.98% (inactive) |
| O=C(Nc1ccccc1)c1cccnc1N1CCOCC1 | -26.5% (inactive) |
| CCC(Sc1nccn1C)C(=O)Nc1nnc(C)s1 (stereo not drawn) | -18.7% (inactive) |

| SMILES | inhibition |
| --- | --- |
| N#Cc1ccc(C2=NC(C(F)(F)F)(C(F)(F)F)c3c(n(Cc4ccco4)c(=O)[nH]c3=O)N2)cc1 | -0.36% (inactive) |
| COCCNC(=O)Cn1cnc2c1c(=O)n(C)c(=O)n2C | 8.18% (inactive) |
| Cc1[nH]c2ccccc2c1/C=N/Nc1nc2ccccc2[nH]1 | 11.7% (inactive) |
| Cc1cc(C)c2c(N)c(C(=O)c3ccc(Cl)c(Cl)c3)sc2n1 | -3.82% (inactive) |
| O=C(O)c1cccc(NC2=Nc3cccc4cccc2c34)c1 | -13.8% (inactive) |
| COc1ccc(Cn2nnnc2C(c2cc3ccc(OC)cc3[nH]c2=O)N2CCC(C)CC2)cc1 (stereo not drawn) | -31.1% (inactive) |
| CCCCCNC(=O)c1cn(CC)c2cc(N3CCN(C)CC3)c(F)cc2c1=O | 31.1% (inactive) |
| O=C(CCC(=O)Nc1nnc(C2CCCCC2)s1)NCC1CCCO1 (stereo not drawn) | 21.9% (inactive) |
| COc1ccc(OC)c(S(=O)(=O)N2CCC(C(=O)NCc3ccccc3OC)CC2)c1 | 14.1% (inactive) |
| COC(=O)C1=C(C(=O)OC)SC(=C2C(=S)C(C)(C)N(C(=O)C3CC3)c3ccccc32)S1 | 26.6% (inactive) |
| COc1cc(/C=N/N(C)S(=O)(=O)c2ccc(C)cc2)cc([N+](=O)[O-])c1O | 15.3% (inactive) |
| COc1cccc(/C=N/NC(=O)CNC(=O)COc2cccc(C)c2)c1O | 18% (inactive) |
| Nc1ccc(C(O)(C(F)(F)F)C(F)(F)F)cc1 | 6.54% (inactive) |
| Cc1nnc(SCc2cnc(-c3ccc(C(C)C)cc3)s2)n1C | 8.56% (inactive) |
| COC(=O)c1ccc(Cn2c(O)c(N=NC(N)=S)c3ccccc32)o1 | 0.41% (inactive) |
| CC1CCCCN1S(=O)(=O)c1ccc(S(=O)(=O)NCCc2ccncc2)cc1 (stereo not drawn) | -15.6% (inactive) |
| NC(=O)c1ccsc1NC(=O)c1ccc2c(c1)CCCC2 | -10.9% (inactive) |
| COc1ccc(/C=N/NC(=O)c2cccnc2)c(C(=O)O)c1OC | -21.9% (inactive) |
| N#C/C(=C\c1ccc(O)c(O)c1)C(=O)c1ccc(O)c(O)c1 | 3.1% (inactive) |
| COc1cc(/C=C(/C#N)C(=O)Nc2ccccc2)c(Br)cc1OCc1ccc(C(=O)O)cc1 | 1.17% (inactive) |
| COc1ccc(OC)c(C(=O)c2ccc(C(=O)O)cc2)c1 | 21% (inactive) |
| COc1ccc2nc(C)cc(Nc3ccc(N4CCOCC4)cc3)c2c1 | 11.6% (inactive) |
| CC(Oc1ccc(/C=N/NC(=O)Cc2cccc3ccccc23)cc1)C(=O)O (stereo not drawn) | -15.5% (inactive) |
| COc1ccc(/C=N/NC2=NCCCCC2)c(OC)c1 | 15.8% [at 9.38 µM] (inactive) |
| COc1ccc(CNC(=O)C(c2cccs2)N(C(=O)c2csnn2)C2CC2)cc1 (stereo not drawn) | 4.17% (inactive) |
| COC(=O)c1ccc(NC(=O)c2ccccc2N(C)S(=O)(=O)c2ccccc2)cc1 | -15.2% (inactive) |
